# Screens from PubChem BioAssay.
# ALOX12 inh = blocks human arachidonate 12S-lipoxygenase. P18054. purified 12hLO, xylenol orange hydroperoxide absorbance. Potency, µM (series often up to 108 µM), usual class: inhibitors. hit rate 1.1% among 580,000. AID 1671190
# Target sequence (P18054 whole entry, looked up): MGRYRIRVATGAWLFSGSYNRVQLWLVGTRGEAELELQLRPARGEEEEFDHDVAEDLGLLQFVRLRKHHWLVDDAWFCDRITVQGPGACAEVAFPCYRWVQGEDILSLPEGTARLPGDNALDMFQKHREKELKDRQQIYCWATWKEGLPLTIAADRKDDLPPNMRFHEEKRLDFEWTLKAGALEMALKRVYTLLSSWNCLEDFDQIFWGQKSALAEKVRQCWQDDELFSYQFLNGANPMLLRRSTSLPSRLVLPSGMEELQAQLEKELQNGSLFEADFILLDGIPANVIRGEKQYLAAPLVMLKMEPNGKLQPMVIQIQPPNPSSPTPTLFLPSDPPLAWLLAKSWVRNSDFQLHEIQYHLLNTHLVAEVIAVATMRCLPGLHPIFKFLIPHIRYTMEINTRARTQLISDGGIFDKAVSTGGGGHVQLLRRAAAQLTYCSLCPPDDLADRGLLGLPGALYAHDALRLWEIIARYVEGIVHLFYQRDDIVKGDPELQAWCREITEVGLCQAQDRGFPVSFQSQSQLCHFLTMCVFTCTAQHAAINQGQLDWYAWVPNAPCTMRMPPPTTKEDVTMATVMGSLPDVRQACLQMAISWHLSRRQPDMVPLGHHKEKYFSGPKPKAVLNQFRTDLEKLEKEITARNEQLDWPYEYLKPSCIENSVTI
#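 Purified human 12hLO (150 nM final) in 25 mM Hepes, 0.01% Triton X-100, pH 7.0 was preincubated 15 min at room temperature with compound. Then 40 uM arachidonic acid was added, 30 min. Hydroperoxide was read by Fe-XO absorbance ratio 573/405 nm.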
# TDP1 cell noCPT = qHTS for Inhibitors of human tyrosyl-DNA phosphodiesterase 1 (TDP1): qHTS in cells in absence of CPT. hit rate 15% among 420,000. AID 686978, 2013. DT40 Tdp1-/- hTDP1 cells, no CPT, ATP luminescence, 48 h. Potency, µM (doses to about 46.2 µM), most hits filed as inhibitors; further: nearly all actives have a fitted effect of over 55% in size
#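 DT40 Tdp1-/-;hTDP1 cells, no CPT (DMSO vehicle only), 400 cells/well; compounds pin-transferred; ≥48 hr, 37 °C; CellTiter-Glo 30 min RT dark, luminescence read.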
# TDP1 cell CPT = DT40-hTDP1 cell growth loss with CPT; chicken DT40 Tdp1-/-;hTDP1 cells + 20 nM CPT, ATP luminescence, 48 h; Potency, µM (highest dose often 46.2 µM), actives largely listed as inhibitors; hit rate 12% among 420,000; AID 686979; further: nearly all actives have a fitted effect of over 55% in size
#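 Chicken DT40 Tdp1-/- cells complemented with human TDP1, 400 cells/well, exposed to compounds plus 20 nM camptothecin for at least 48 h at 37 C; viability read as ATP content by CellTiter-Glo luminescence.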
# IL-1B inflam inh = blocks inflammasome-driven IL-1 beta release; THP-1 LPS/ATP IL-1B secretion, AlphaLISA, 16 h; hits give low values; activity change, % at 57.5 µM; hit rate 4.7% among 360,000; AID 743279; in the data active means activity change below about -50%; inconclusive means mostly about -30% to -49%
#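 THP-1 cells pretreated 1 hr with compounds (up to 57.5 uM final), then stimulated with LPS (250 ng/mL final) plus ATP (1.25 mM final); secreted IL-1B measured by AlphaLISA after 16 hr, decreased signal indicating inhibition.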
# HT1080 IDH1KD tx = HT-1080 IDH1 knockdown cell toxicity (counter line); hit rate 2% among 360,000; Potency, µM (highest dose often 46.1 µM), hits mostly cytotoxic; HT-1080 IDH1 knockdown viability, ATP luminescence, 48 h; AID 686971
#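 Luminescent ATP read-out (CellTiter-Glo, 10 min at room temperature) after 48 h compound exposure at 37 °C gave viability of IDH1-knockdown HT-1080 cells. Activity was normalised to DMSO and cell-free wells, then fitted as concentration-response curves.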
# HT1080-NT tox = kills 2HG-producing HT-1080-NT fibrosarcoma cells; HT-1080-NT fibrosarcoma viability, CellTiter-Glo ATP luminescence, 48 h; Potency, µM (titrated, usually from 46.1 µM), actives largely listed as cytotoxic; hit rate 1.6% among 360,000; AID 686970;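 further: NT is the 2HG producing partner of a matched IDH1 knockdown line; nearly all actives have a fitted effect of over 55% in size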
#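 A 48-hour cytotoxicity screen used HT-1080-NT cells plated 2 hours before compound delivery. ATP-based CellTiter-Glo luminescence measured viability, normalized to DMSO and no-cell controls.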
# Numbers stand for hits; i = inactive; ? = inconclusive; nt = no result given; [ ] = remark or other dose. This is one part of a sample in which hits are shown more often than they occur. Unless noted, the call rests on the fitted dose curve; in most records, active means well fitted curve in the direction sought with a large enough effect; inconclusive means small, poorly fitted or top-dose-only effect, or another doubt; inactive means no such curve, though single readings can be large; an effect the other way counts as inactive or inconclusive.
SMILES,ALOX12 inh,TDP1 cell noCPT,TDP1 cell CPT,IL-1B inflam inh,HT1080 IDH1KD tx,HT1080-NT tox
CCCc1cc(NCCOCCO)n2c(nc3ccccc32)c1C#N,i,11.6µM,?,i,i,i
COCC1CN(C2CCC2)CC12CCN(C(=O)c1ccc(OC)nc1)CC2 (stereo unspecified),i,nt,nt,nt,nt,nt
CCOc1cc(C=NN=C2c3ccccc3-c3ccccc32)ccc1O,?,18.4µM,?,i,?,i
O=C(Nc1ccc(O)c(-c2nc3ccccc3o2)c1)C1(c2ccc(Br)cc2)CCCC1,i,13µM,?,i,i,i
COc1ccc(OCc2nc(C)c(CCO)c(=O)n2CC(=O)Nc2cccc(Cl)c2)cc1,i,nt,nt,nt,nt,nt
CC(=O)Nc1cc(-c2cccc(C(=O)NCCO)c2)cn2c(-c3cccc(C(F)(F)F)c3)cnc12,i,23µM,18µM,i,?,23µM
Cc1cc(NC(=O)N(Cc2ccncc2)C2CC2)no1,i,nt,nt,nt,nt,nt
Nc1nnc(SCc2ccc(Cl)cc2)s1,i,i,i,i,i,i
COC(=O)c1sc(NC(=O)C2CCCC2)c(C(=O)OC)c1C,i,nt,nt,nt,nt,nt
CSc1ccc(CN(C)C(=O)CN2CCC(c3nc4ccccc4s3)CC2)cc1,i,nt,nt,nt,nt,nt
C=CCNC(=O)NC(=O)COC(=O)c1ccccc1Sc1ccc(C(F)(F)F)cc1[N+](=O)[O-],i,i,?,i,?,?
COc1ccccc1NC(=S)N1CCN(C/C=C/c2ccccc2)CC1,i,?,?,i,i,i
COc1ccc(C(CC(=O)Nc2ccc(Br)cn2)N2Cc3ccccc3C2=O)cc1 (stereo unspecified),i,23µM,5.2µM,nt,nt,nt
CC(Oc1ccc(-c2ccccc2)c(F)c1)c1ccn(S(=O)(=O)c2ccc(Cl)cc2)n1 (stereo unspecified),i,?,15µM,i,i,i
NC(=O)CC(NC(=O)c1ccccc1)c1ccc(NC2CCCC2)c([N+](=O)[O-])c1 (stereo unspecified),?,18.4µM,4.61µM,i,i,i
O=c1oc2ccccc2c(N2CCCC2)c1[N+](=O)[O-],i,i,i,i,i,i
Cc1ccc(C(=O)Nc2ccc(S(=O)(=O)N(Cc3ccccc3)c3ccccc3)cc2)cc1,i,23.1µM,16.4µM,nt,nt,nt
Cc1ccc(Oc2ncnc3c2cnn3-c2ccccc2)cc1,i,nt,nt,nt,nt,nt
O=C(CSC1=NCCN1)Nc1cccc(C(F)(F)F)c1,i,?,21µM,-99,26µM,i
CCO[C@H]1OC(C(=O)N2CCOCC2)=C[C@@H](c2ccc(C(F)(F)F)cc2)[C@@H]1CCCO,i,?,0.52µM,i,i,i
Cc1cccc(NC(=O)c2cc(S(=O)(=O)N3CCc4ccccc43)cn2C)c1,i,i,i,i,i,i
CCNC(=S)/N=C(/Nc1ccc(OC)cc1)Nc1nc(C)cc(C)n1,?,21µM,23µM,i,i,i
Cc1cc(/C=C2\SC(=O)N(C)C2=O)c(C)n1-c1ccc(S(N)(=O)=O)cc1,?,9.2µM,18.4µM,i,i,i
CCOC(=O)c1ccccc1,i,nt,nt,nt,nt,nt
COc1cccc(CCC(=O)N2CCC3(CC2)NC(=O)N(c2ccccc2)N3)c1,2.5µM,nt,nt,nt,nt,nt
SMILES,ALOX12 inh,TDP1 cell noCPT,TDP1 cell CPT,IL-1B inflam inh,HT1080 IDH1KD tx,HT1080-NT tox
COc1ccc(N2C(=O)CC(N3CCN(c4ccc(Cl)cc4)CC3)C2=O)cc1 (stereo unspecified),i,i,i,-51,i,i
CCn1cc(S(=O)(=O)N2CCN(c3ccccc3)CC2)cn1,i,nt,nt,nt,nt,nt
CCN(CC)C(=O)C1=C(C)N(Cc2ccc(F)cc2)C(=O)C(CC(=O)NCc2cccs2)C1 (stereo unspecified),?,i,i,?,i,i
Cc1cc(C(=O)NCc2ccncc2)c2c(C3CCNC3)noc2n1 (stereo unspecified),i[6.33 µM],nt,nt,nt,nt,nt
CCCCCCCC1CC(/C(C)=N/NC(N)=O)OC1=O (stereo unspecified),i,?,18µM,i,i,i
CCc1nc2ccccc2c(=O)n1NC(=O)c1c(O)c2ccccc2[nH]c1=O,i,18µM,21µM,i,i,i
Cc1ccc(Cn2c(CNS(=O)(=O)c3c(C)cc(C)cc3C)nc3cccnc32)cc1,?,?,16.4µM,nt,nt,nt
O=C(O)C(c1c[nH]c2ccccc12)N1CCN(Cc2ccc(Cl)cc2Cl)CC1 (stereo unspecified),i,nt,nt,nt,nt,nt
COc1ccc(CCC2CCN(C(=O)C3CCN(S(=O)(=O)c4ccccc4C#N)CC3)CC2)cc1,i,nt,nt,nt,nt,nt
Cc1cc(C)c(S(=O)(=O)N2CCc3nn(CC(C)C)c(=O)n3CC2)c(C)c1,i,nt,nt,nt,nt,nt
COc1cc(NC(=O)c2nn(-c3ccc(F)cc3)c(=O)n(C)c2=O)cc(OC)c1OC,?,10µM,15µM,nt,nt,nt
Cc1cccn2cc(-c3ccc(NC(=O)Cc4ccccc4)cc3)nc12,i,?,?,i,i,i
Cc1ccc(Nc2nnc(SCC(=O)Nc3cccc(S(=O)(=O)NC4=NCCCCC4)c3)s2)c(C)c1,i,26µM,?,?,i,i
Cc1nc(Cl)sc1C(=O)Nc1cccc(Cl)c1C,i,?,?,-96,i,i
O=[N+]([O-])c1ccc(S(=O)(=O)NN=Cc2ccc(Cl)c(Cl)c2)cc1,18µM,?,?,i,i,i
Cc1c(Cl)cccc1NC(=O)c1cc(-c2ccccc2O)n[nH]1,i,?,?,-60,?,?
O=C(CSc1cn(CC(=O)N2CCCC2)c2ccccc12)Nc1ccccc1C(F)(F)F,i,?,?,nt,nt,nt
Cn1c(-n2ncc(N3CCN(c4cccc(C(F)(F)F)c4)CC3)c(Cl)c2=O)nc2ccccc21,i,nt,nt,nt,nt,nt
O=C(c1ccc2ccccc2n1)N1CCC2(CC1)CC(Cc1cccc(F)c1)CCO2 (stereo unspecified),i,nt,nt,nt,nt,nt
COc1cccc(Cn2c3ccc(NC(=O)CC(C)C(F)(F)F)cc3c(=O)n2C)c1 (stereo unspecified),i,?,?,i,i,i
Cc1nn(C)cc1CNc1nc(C)c(-c2ccn(CC3COc4ccccc4O3)n2)s1 (stereo unspecified),i,21µM,?,nt,nt,nt
NC(=O)CN1CCC(NC(=O)c2ccc(Cl)cc2)CC1,i,nt,nt,nt,nt,nt
N#Cc1c(C#N)c(SSc2c(C#N)c(C#N)c(N)n2-c2ccccc2)n(-c2ccccc2)c1N,0.35µM,4.6µM,4.6µM,i,i,i
CC(=O)c1cccc(NC(=O)c2nc(-c3ccccc3)n(-c3ccccc3)n2)c1,i,10µM,21µM,nt,nt,nt
CN(C)CCNc1oc(-c2ccc(F)cc2)nc1S(=O)(=O)c1ccc2c(c1)OCCO2,32µM,nt,nt,nt,nt,nt
CCOc1cc(C2/C(=C(/O)c3ccc(OC(C)C)cc3)C(=O)C(=O)N2CCCOC)ccc1O (stereo unspecified),20µM,i,i,i,i,i
COc1ccc(-n2nc(C(=O)NCC(=O)N3CCN(c4ccccn4)CC3)c3ccccc3c2=O)cc1Cl,i,11.6µM,11.6µM,i,i,i
CC(C)C(=O)N(C)N(C)C(=O)C(C)C,i,nt,nt,nt,nt,nt
O=C(NC1CCN(c2nc3ncccc3o2)CC1)C1CCCC1,i,nt,nt,nt,nt,nt
